Assay results from PubChem BioAssay (NCI).
About 83,000 compounds went through this panel and 20% of them were active in at least one assay; those are over-represented in the sample as a whole.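 96-well plates, one dose, 48 hours. Percent growth reported; active if below 10.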 Unmarked numbers belong to inactive results. Active and inactive are the calls of the source.

Key:
Experiment in all cases: NCI-60 one-dose screen, 48 h (100 = growth as untreated, 0 = no growth, -100 = all killed)
Settings in all cases: 10 µM unless noted
NCI-H23 lung = system: NCI-H23 lung
NCI-H226 lung = system: NCI-H226 lung
NCI-H322M lung = system: NCI-H322M lung
HOP-62 NSCLC = system: HOP-62 NSCLC
NCI-H460 lung = system: NCI-H460 lung
HOP-92 NSCLC = system: HOP-92 NSCLC
NCI-H522 lung = system: NCI-H522 lung
A549/ATCC NSCLC = system: A549/ATCC NSCLC
786-0 renal = system: 786-0 renal
COLO 205 colon = system: COLO 205 colon

Compound	growth (NCI-H23 lung)	growth (NCI-H226 lung)	growth (NCI-H322M lung)	growth (HOP-62 NSCLC)	growth (NCI-H460 lung)	growth (HOP-92 NSCLC)	growth (NCI-H522 lung)	growth (A549/ATCC NSCLC)	growth (786-0 renal)	growth (COLO 205 colon)
CCCCNC(=O)Oc1ccc(/C(=C(\C)c2ccc(Cl)cc2)c2ccc(OCCN3CCCCC3)cc2)cc1	78.8%	99.1%	94.8%	78.6%	85.9%	64.5%	85.2%	63.8%	63.2%	69.2%
O=c1c2cc(F)ccc2sc2c(NCCCNCCO)nc3ccc(F)cc3c12	82.5%	84.8%	79.4%	71.5%	-32.8% (active)	4.67% (active)	60.9%	64.7%	64.1%	23.3%
Clc1ccc(C(/C=C/c2sc(Cl)nc2Cl)=N/Nc2cc(Cl)cc(Cl)c2)cc1	92.2%	90.1%	99.9%	99.1%	103%	93%	90.8%	103%	106%	118%
COc1cc2cc(Oc3ccc(NC(=O)Nc4cccc(C(F)(F)F)c4)cc3)c(C)nc2cc1OCCN1CCOCC1	15.4%	57%	80.4%	50.8%	16.4%	33.9%	29.3%	15.8%	67.3%	35.5%
CCCCCCCCCCCCCCCCCC1OCC(COC(=O)O[C@]2(CC)C(=O)OCc3c2cc2n(c3=O)Cc3cc4ccccc4nc3-2)O1 (some centres not stated)	75.4%	75.4%	101%	53%	31.4%	92.6%	82.6%	78.5%	86.7%	79.3%
CC(C)c1cc(C(C)C)c(S(=O)(=O)Oc2ccc(NC(=O)c3ccc(Cl)cc3)cc2)c(C(C)C)c1	15.2%	51.6%	60.4%	57.9%	13.4%	19.1%	7.91% (active)	27.5%	33.8%	32.7%
COc1cc(Nc2nc(NCCN)nc3cc[nH]c(=O)c23)cc(OC)c1	65.1%	93.7%	83%	97.8%	96.9%	59.5%	72.9%	90.5%	86.9%	55.3%
NC[C@@H]1O[C@H](O[C@@H]2[C@@H](CO)OC(O[C@@H]3[C@@H](O)[C@H](N)C[C@H](N)[C@H]3OC3O[C@H](CN)[C@@H](O)[C@H](O)[C@H]3N)[C@@H]2O)[C@H](N)[C@@H](O)[C@@H]1O (some centres not stated)	100%	109%	120%	115%	105%	125%	111%	105%	101%	115%
O=CN(SSN(C=O)C1CCCCC1)C1CCCCC1	115%	91.9%	110%	95.4%	125%	135%	-25.1% (active)	119%	105%	113%
CC(=O)Oc1ccccc1C(=O)N=C1[Se]CCCN1C(=O)c1ccccc1OC(C)=O	6.41% (active)	-19.1% (active)	-5.61% (active)	17.7%	5.16% (active)	-10.3% (active)	73.3%	77.9%	95.9%	114%
Cc1cc(Cl)ccc1NS(=O)(=O)c1ccc(-c2cnc(C3CC3)o2)cc1	31.1%	27.7%	50.7%	48.5%	12.2%	58.3%	13.5%	28.4%	28.6%	-11% (active)
Cc1ccc(-c2nc(SCC(=O)Nc3nc(-c4ccc(Cl)cc4)cs3)[nH]c(=O)c2C#N)cc1	95.1%	89.5%	101%	94%	105%	-13.3% (active)	77.5%	86.7%	93.2%	117%
COc1cc(C(=O)/C=C/c2c(Cl)nc3sccn23)cc(OC)c1OC	91.8%	92%	77.3%	83.3%	87.1%	57.3%	61.8%	83%	91.6%	104%
O=C(Cc1ccc2c(c1)OCCO2)Nc1nc2ccc(F)cc2s1	87.1%	104%	105%	93.4%	103%	109%	87.2%	102%	104%	124%
CCCCn1c(=O)c(-c2cc(-c3ccc(Cl)cc3)nc(-c3ccc(Cl)cc3)c2)cc2cc(Cl)ccc21	105%	104%	96%	104%	108%	94.2%	99.3%	101%	106%	109%
Cc1nn(-c2ccccc2)c(-n2ccnc2)c1/C=N/Nc1nc(-c2ccc(F)cc2)cs1	58.1%	50.3%	88.8%	98.8%	83.3%	42.9%	73.6%	65%	106%	70.8%
COc1ccc(N2C(=O)C(Oc3ccccc3)C2c2ccc(C)cc2)cc1 (configuration not stated)	91%	114%	103%	104%	103%	66.8%	94.2%	90.5%	98.5%	107%
CCCCCCn1c(-c2ccc(C(=O)O/N=C(\N)c3ccc4ccccc4c3)cc2)nc(-c2ccccc2)c1-c1ccccc1	44.3%	80.3%	83.6%	81.7%	58.5%	16%	47.9%	-33.5% (active)	4.48% (active)	77.2%
Cn1cc(-c2ccc3cc(-c4ccc(CC(=O)Nc5cc(C(C)(C)C)nn5C)cc4)cnc3c2)cn1	5.37% (active)	-17% (active)	21.4%	15.9%		21.1%	10.8%	17.1%	21.4%	16.2%
O=c1cc(SCc2ccccc2)nc[nH]1	108%	104%	105%	91.1%	112%	100%	116%	103%	95%	133%
C(=N/Nc1ncnc2nc[nH]c12)/c1ccccn1	47.6%	39.9%	22.4%	23.6%	55.8%	19.4%	35.7%	35.2%	21.4%	26.1%
Cc1ccc(-c2nc3c(c(-c4ccccc4)nn3-c3ccccc3)c(-c3ccc(O)cc3)c2C#N)cc1	67.5%	80%	88.5%	40%	27.4%	74.5%	69.4%	52.3%	18.6%	70.4%
C#Cc1cccc(NC(=O)c2ccc(NC(=O)C=C)cc2)c1	99.1% [8.25 µM]	88.1% [8.25 µM]	84.4% [8.25 µM]	95.2% [8.25 µM]		90% [8.25 µM]	45.4% [8.25 µM]	69.6% [8.25 µM]	56.5% [8.25 µM]	115% [8.25 µM]
COc1cc(C(=O)N2N=C(c3ccc(S(C)(=O)=O)cc3)CC2c2ccco2)cc(OC)c1OC (configuration not stated)	76.9%	77.4%	95%	67.3%	58.2%	39.8%	11.9%	58.2%	75.1%	69.8%
CCN(CC)CCCNc1nc2ccccc2c2c(=O)c3cc(Cl)ccc3sc12	86.5%	82.1%	84.5%	74.4%	8.8% (active)	36.9%	73.8%	64.7%	75.7%	56.3%
Cc1cccc2c1S/C(=C/c1ccc([N+](=O)[O-])cc1)C2=O	91.3%	86.6%	96.3%	92.5%		105%	93.1%	106%	106%	114%
